Measured values published in paper PMC4552634, “A New Set of Chemical Starting Points with Plasmodium falciparum Transmission-Blocking Potential for Antimalarial Drug Discovery” (PLoS ONE, 2015).
Out of some 13,000 compounds screened, about 3,200 (25%) showed an effect of 50% or more. The list shows a part of the results.

Test system: P. falciparum stage V gametocytes
Set-up: BacTiter-Glo ATP luminescence viability of purified stage V gametocytes in 384-well plates, per cent inhibition versus DMSO
Conditions: 48 h, 5 µM; inhibitor

Compound | % Inhibition
COc1ccc(Nc2ncc3c(-c4cccc(NC(=O)Cc5ccncc5)c4)c[nH]c3n2)cc1OC [TCMDC-135286] | -39.63%
COc1cc(O)c2c(=O)c(OC)c(-c3cccc(Cl)c3OC3O[C@H](CO)[C@@H](O)[C@H](O)[C@H]3O)oc2c1OC (some centres unmarked) [TCMDC-131699] | 3.846%
O=C(O)C(F)(F)F.c1cc(-c2ccc(CN3CCN(c4ccncc4)CC3)cc2)cc(-c2nc3ccccc3[nH]2)c1 [TCMDC-132556] | 5.696%
CCCCCCCN1CC[C@@H](CCCc2ccnc3ccc(OCCN4CCNCC4)cc23)[C@@H](CC)C1 [TCMDC-139817] | 103.1%
Cc1[nH]c(C)c(C2CCC(c3ccc(Cl)cc3)CC2)c(=O)c1Cl (centres unmarked) [TCMDC-137423] | 63.6%
CC(C)(CN1CCCC1)CN(Cc1ccc(-c2ccc(C(F)(F)F)cc2)cc1)C(=O)Cn1c(CCc2cccc(F)c2F)nc(=O)c2ccccc21 [TCMDC-141098] | 107.5%
CC[C@H]1CN2CC[C@@H]1C[C@H]2[C@H](O)c1cc(N2CCSCC2)nc2ccc(OC)cc12 [TCMDC-141424] | 79.98%
O=C(Nc1ccc(OC2CCN(Cc3ccccc3)CC2)c(Cl)c1)c1cccs1 [TCMDC-133990] | 24.3%
Cc1cc(N2CCCC2)nc(Nc2ccc(NC(=O)Nc3ccccc3)cc2)n1 [TCMDC-124705] | -12.69%
CC1CCCN1Cc1cccc(-c2ccc(C(=O)NCCOc3ccccc3)s2)c1 (centres unmarked) [TCMDC-133066] | -6.821%
O=C(/C=C/c1ccc(Cl)c(Cl)c1)NCCCCCN1CCC(NC(=S)Nc2ccc(Cl)cc2)CC1 [TCMDC-135898] | 6.847%
CC(C)Nc1cc(C(=O)N[C@@H](Cc2ccccc2)[C@H](O)CNCc2cccc(C(F)(F)F)c2)c(F)c(N2CCCCS2(=O)=O)c1 [TCMDC-135538] | 3.895%
Nc1c2c(nc3ccc(NC(=O)Cc4ccccc4)cc13)CCCC2 [TCMDC-139055] | 81.23%
c1cc(CN2CCCCC2)cc(-c2ccc(-c3nc4ccccc4[nH]3)cc2)c1 [TCMDC-133890] | -8.246%
COc1ccc2c(N/N=C/c3ccccc3[N+](=O)[O-])cc(C)nc2c1 [TCMDC-142088] | -15.58%
CCCCCCCCCCN1C(=O)C2C(CCCCNC(C)=O)NC3(C(=O)N(Cc4ccc(C(C)(C)C)cc4)c4ccccc43)C2C1=O (centres unmarked) [TCMDC-139772] | 47.42%
COc1ccc(C2(CNCC(O)c3cccc([N+](=O)[O-])c3)CCCC2)cc1OC (centres unmarked) [TCMDC-123699] | 30.43%
O=C(O)C(F)(F)F.c1cncc(CCNCc2ccc(-c3ccc(-c4nc5ccccc5[nH]4)s3)cc2)c1 [TCMDC-132876] | -17.55%

Compound | % Inhibition
Cc1ccc(-n2cc(CNCC3CCN(CCO)CC3)c(-c3ccc(F)cc3)n2)cc1 [TCMDC-124689] | 28.13%
CC(C)c1sc(N2CCCCC2)nc1C(=O)Nc1ccc(F)cc1C(F)(F)F [TCMDC-134299] | -21.66%
Cc1ccccc1N1CCN(c2ccc(C(=O)Nc3ccccc3)cc2)CC1 [TCMDC-134565] | 28.84%
OC(c1n[nH]c(=S)n1-c1ccccc1)C(O)c1n[nH]c(=S)n1-c1ccccc1 (centres unmarked) [TCMDC-125763] | 1.463%
O=C(Cc1ccc(Cl)cc1)Nc1cc(Cl)ccc1Cn1cnc(N2CCNCC2)cc1=O [TCMDC-134317] | -8.964%
CCC(CC)NCc1c(O)ccc2c(CNC(CC)CC)c(O)ccc12 [TCMDC-137581] | -56.22%
c1ccc(CN2CCC(NCc3ccccc3-c3ccc(CNCc4ccc5c(c4)OCO5)cc3)CC2)cc1 [TCMDC-140475] | 90.32%
Cn1cncc1C(=O)Nc1cccc(-c2ccc(-c3nc4ccc(C(F)(F)F)cc4[nH]3)cc2)c1 [TCMDC-137064] | -23.15%
N#Cc1ccc2c(c1)CCN(CCC1CCC(NC(=O)/C=C/c3c[nH]c4c(Br)cccc34)CC1)CC2 (centres unmarked) [TCMDC-139672] | -4.951%
Oc1ccc(CCNc2nc(NCc3ccccc3-c3cccc(Cl)c3)nc(N3CCNCC3)n2)cc1 [TCMDC-133784] | -2.358%
COc1cc2c(cc1C(F)(F)F)N(C(=O)Nc1cc(-c3ccncc3)cc(-c3cccnc3)c1)CC2 [TCMDC-139040] | -15.72%
CNC(=O)c1cnc(Nc2ccc(OCC(O)CN(C)C)cc2)nc1Nc1cccc([N+](=O)[O-])c1 (centres unmarked) [TCMDC-141392] | 55.28%
Cc1c(N)ccc2[nH]c(-c3ccc(N)cc3)nc12 [TCMDC-124242] | 91.56%
Cc1ccc(C(=O)Nc2cc(S(=O)(=O)N3CCCC3)ccc2OCC(F)(F)F)cc1 [TCMDC-124325] | -29.62%
O=C(Nc1ccc(-c2nc3ccccc3[nH]2)cc1)C1CCCN(CC2CC2)C1 (centres unmarked) [TCMDC-124656] | -0.844%
COc1cccc2c1CCN(CCN1CCC(NC(=O)c3ccc(-c4cccc(Cl)c4Cl)cc3)CC1)C2 [TCMDC-135476] | 76.97%
Fc1ccc2nc(-c3ccc(-c4cccc(CN5CCCCC5)c4)cc3)[nH]c2c1 [TCMDC-133896] | -18.48%
